{"source": "PubChem BioAssay (EPA / NIEHS)", "note": "Activity calls are given as the source filed them. How the source made its calls: active means hit-call score of the fitted dose curve at least 0.9, where 1 is the maximum; inactive means score below 0.9.", "data": [{"read-out": "Glutamate-cysteine ligase regulatory (GCLM), GCLM (gene 2730)", "experiment": "LTEA_HepaRG_GCLM: Life Technologies and Expression Analysis (LTEA) Assay for Glutamate-cysteine ligase regulatory (GCLM) using HepaRG (AID 2283500)", "conditions": "mRNA level, 48 h; actives raise or lower the signal", "method": "LTEA_HepaRG is a cell based, multiplexed-readout assay that uses HepaRG, a human liver cell line, with measurements taken at 48 hours after chemical dosing on a 96-well plate.LTEA_HepaRG_GCLM is one of 102 assay component(s) measured in the LTEA HepaRG cell culture assay. It is a marker of Cell proliferation, survival, death.Data from the assay component LTEA_HepaRG_GCLM was analyzed into 1 endpoint. This assay endpoint, LTEA_HepaRG_GCLM, was analyzed with bidirectional fitting relative to DMSO as the negative control and baseline of activity. Using a type of inducible reporter, measures of mRNA induction for gain or loss-of-signal activity can be used to understand regulation of transcription factor activity. To generalize the intended target to other relatable targets, this assay endpoint is annotated to the ligase intended target family, where the subfamily is C-N ligase.\nA total of 1060 chemcials from the ToxCast library were tested in eight-point concentration-response experiments. Cell culture and cytotoxicity assays were conducted at Thermo Fisher Scientific's Custom Services facility (Madison, WI). A single lot of human HepaRG cells (Thermo Fisher Scientific, Frederick, MD) was used for the cell culture experiments. 96-well format collagen type I coated plates of human HepaRG cells were prepared using established methods. Briefly, cryopreserved HepaRG cells were thawed, plated at a density of approximately 100,000 cells/well in HepaRG Thaw, Plate, and General Purpose media (HPRG770, Thermo Fisher Scientific), and incubated for 48 hours. 0.5% DMSO was selected as vehicle control to balance the requisite need of DMSO in HepaRG cultures to maintain differentiation (for example, baseline metabolism, proportions of hepatocytes vs. cholangiocytes), while enabling further hepatic receptor pathway activation (for example, PXR and CAR) in response to chemical exposure. 48 hours after plating, the culture medium was replaced with HepaRG Serum-Free Incudtion Media. Cells were exposed to each test chemical in duplicate and maintained in CO2 incubators for another 48 hours. Chemical plates were thawed to room temperature and 200x concentrations of treatment groups were prepared. 8-point conentration-reponse curves were made with the highest exposure at 100 uM, followed by half-log dilutions, all in 0.5% DMSO. Each test plate contained variouse controls, induction positive controls (1mM phenobarbital), cytotoxicity positive controls ([…] aflatoxin B1), vehicle controls (0.5% DMSO), and total lysis controls (0.5% DMSO). Cell morphology images were taken using an Essen IncuCyte FLR automated microscope, with six 96-well plates imaged in about 24 minutes. Images were captured and exported and JPEG files. Spent culture media was transfered to black-well plates for the LDH assay, and remaining media was sorted at -80 C for later use. Cells were treated with RLT buffer and frozen until shipped for gene expression analysis. Total RNA was isolated from the cell suspension in 75 uL of Buffer RLT (Qiagen, Germantown, MD 20874) by Quintiles/Expression Analysis (Durham, NC) using a custom isolation procedure. Total RNA from each plate well was transferred to a preamplification plate. Fluidigm's 96.96 Dynamic ArrayTM (Fluidigm, Amsterdam, the Netherlands) technology was used for gene expression analyses by quantitative reverse transcription polymerase chain reaction (qRT-PCR, performed by Quintiles/Expression Analysis, Durham, NC)89. Standard TaqManTM Assays (Applied Biosystems/ThermoFisher Scientific, Foster City, CA) were used to assess the expression of 93 genes selected based on their selectivity and sensitivity to important hepatic receptors known to be modulated by environmental chemicals; importance in human hepatocyte functionality; and hepatotoxicity. […]", "values": [{"smiles": "CCN(C(=O)c1cc(C)cc(OC[C@H](C)Nc2ccncc2)c1)C(C)C", "outcome": "inactive"}, {"smiles": "CC(C)=CCC/C(C)=C\\CO", "outcome": "inactive"}, {"smiles": "CCCCCCc1ccc(O)cc1O", "outcome": "inactive"}, {"smiles": "CCCCCCCCCCCCc1ccccc1", "outcome": "inactive"}, {"smiles": "O=C(O)c1cccc(N(Cc2cccnc2)c2ccc(OC(F)F)c(OC(F)F)c2)c1", "outcome": "inactive"}, {"smiles": "CC(C)CCO", "outcome": "inactive"}, {"smiles": "CN(C)c1ccc(N=NS(=O)(=O)O)cc1", "AC50": "50 µM (active)"}, {"smiles": "C=CCCCCCCCCC(=O)O", "outcome": "inactive"}, {"smiles": "CCOC(=O)c1ccc(C2CCC(NC[C@H](O)COc3ccc(O)c(NS(C)(=O)=O)c3)CC2)cc1", "note": "(stereo not given in full)", "outcome": "inactive"}, {"smiles": "CC(C)CC(C)(O)C#CC(C)(O)CC(C)C", "note": "(stereo not given)", "outcome": "inactive"}, {"smiles": "Nc1ccc(Nc2ccccc2)cc1", "outcome": "inactive"}, {"smiles": "Nc1cccc(N)c1", "outcome": "inactive"}, {"smiles": "CC/C(=C\\C(=N/O)C(N)=O)C(C)[N+](=O)[O-]", "note": "(stereo not given)", "outcome": "inactive"}, {"smiles": "Fc1ccccc1[C@@H](F)COC1CCC(Nc2ncnc3[nH]ncc23)CC1", "note": "(stereo not given in full)", "outcome": "inactive"}, {"smiles": "CN(C)c1ccc(Cc2ccc(N(C)C)cc2)cc1", "outcome": "inactive"}, {"smiles": "O=c1[nH]c2ccc(S(=O)CCN3CCC(Cc4ccc(F)cc4)CC3)cc2o1", "note": "(stereo not given)", "AC50": "50 µM (active)"}, {"smiles": "CCn1nc(Cc2ccccc2)cc1C1CCN(C[C@H]2C[C@H](N(C)[C@@H](C(=O)O)C(C)C)C[C@@H]2c2cccc(F)c2)CC1", "outcome": "inactive"}, {"smiles": "CC(C)(O)c1coc(S(=O)(=O)NC(=O)Nc2c3c(cc4c2CCC4)CCC3)c1", "outcome": "inactive"}, {"smiles": "O=P(OC(CCl)CCl)(OC(CCl)CCl)OC(CCl)CCl", "AC50": "83.9 µM (active)"}, {"smiles": "COc1cccc(-c2ccc(/C=C\\CN3CCCCCC3)cc2Cl)c1", "AC50": "68.7 µM (active)"}, {"smiles": "CC(O)CN(CCN(CC(C)O)CC(C)O)CC(C)O", "note": "(stereo not given)", "outcome": "inactive"}, {"smiles": "CCCCCCCCCCCCCCCO", "outcome": "inactive"}, {"smiles": "Clc1nc(Cl)c(Cl)c(Cl)c1Cl", "outcome": "inactive"}, {"smiles": "Cc1ccc(O)cc1", "outcome": "inactive"}, {"smiles": "CC1=CC(=O)CC(C)(C)C1", "outcome": "inactive"}, {"smiles": "COc1ccc(-n2nc(C(F)F)cc2-c2ccc(S(C)=O)cc2)cc1", "note": "(stereo not given)", "outcome": "inactive"}, {"smiles": "O=C1OC(=O)C2C3C=CC(C3)C12", "note": "(stereo not given)", "outcome": "inactive"}, {"smiles": "O=C1CCCCCN1", "outcome": "inactive"}, {"smiles": "CCc1cc(SCc2sc(-c3ccc(C(F)(F)F)cc3)nc2CN2CCN(c3ccc(OC)cc3)CC2)ccc1OCC(=O)O", "AC50": "26.5 µM (active)"}, {"smiles": "CCCN(C1CCN(C(=O)C2CCNCC2)CC1)[C@@H]1CCc2ccc(OC)cc2C1", "outcome": "inactive"}, {"smiles": "CC(C)CCCCCCCOC(=O)CCCCC(=O)OCCCCCCCC(C)C", "outcome": "inactive"}, {"smiles": "CC[C@H]1CC[C@H](NCc2cc3c(cc2OC)[C@H]2C[C@H]2C(=O)N3C)[C@H](c2ccccc2)N1", "outcome": "inactive"}, {"smiles": "NC(=O)NO", "outcome": "inactive"}, {"smiles": "CCCCC(CC)COC(=O)c1ccc(C(=O)OCC(CC)CCCC)cc1", "note": "(stereo not given)", "outcome": "inactive"}, {"smiles": "O=C(O)c1cc(N=Nc2ccc(S(=O)(=O)Nc3ccccn3)cc2)ccc1O", "outcome": "inactive"}, {"smiles": "O=C(CCCCCCCCc1cccnc1)N1CCC(C=C(c2ccccc2)c2ccccc2)CC1", "AC50": "12.8 µM (active)"}, {"smiles": "CCNc1ccccc1", "outcome": "inactive"}, {"smiles": "CC(C)=CCCC(C)CCO", "note": "(stereo not given)", "outcome": "inactive"}, {"smiles": "CC(C)=CCC/C(C)=C/CO", "outcome": "inactive"}, {"smiles": "CNCc1ccc(NC(=O)c2c[nH]c3c2C(=O)CCC3)cc1", "outcome": "inactive"}]}]}
